Experimental data published in PubChem BioAssay (NCI).
About 83,000 compounds went through this panel and 20% of them were active in at least one assay; those are over-represented in the sample as a whole.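 Growth was measured after 48 h exposure to one concentration of compound in 96-well plates. Values under 10 count as active.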 Values without a mark were called inactive. Activity calls are given as the source filed them.

tested on: OVCAR-3 ovarian; assay: NCI-60 one-dose screen, 48 h (100 = growth as untreated, 0 = no growth, -100 = all killed); conditions: 10 µM unless noted
Protocol: Growth inhibition of the OVCAR-3 human tumor cell line is measured as a screen for anti-cancer activity. Cells are grown in 96 well plates and exposed to the test compound for 48 hours. Compounds are tested at a single concentration, which is 10^-5 M for most compounds. The reported endpoint is percent growth (GI% or GIPRCNT), where numbers from 0 - 100% represent growth inhibition, and numbers from -100% - 0 represent cell death. For example, a value of 40 represents 60% growth inhibition. A value of 0 means no net growth occurred over the course of the experiment. A value of -40 indicates 40% of cells at the beginning of the experiment died by the end of the experiment. A value of -100 means all cells are dead at the end of the experiment.
NCI-60 Human Tumor Cell Lines Screen was performed using the standard one-dose NCI protocol, which is described in more detail at https://dtp.cancer.gov/discovery_development/nci-60/default.htm.
Compounds with GIPRCNT values below 10 were considered active. Activity score was based on GIPRCNT using the following formula: […]
Score is 0 for GIPRCNT values of 100 or above, 50 for GIPRCNT values of 0, and 100 for GIPRCNT values of -100.

SMILES | growth
Cc1cc(NC(=O)c2ccc(N)cc2)ccc1N=Nc1ccc2c(O)c(N=Nc3ccc(Cl)c(S(=O)(=O)O)c3)c(S(=O)(=O)O)cc2c1 | 85.9%
COc1cc(C2CC(c3ccc(C)cc3)=NN2C(C)=O)ccc1Oc1ccnc2cc(Cl)ccc12 (stereo not given) | 29.1%
O=C(Nc1cccc2ccccc12)c1cc2c(cc1Br)OCO2 | 104%
COc1ccc(CCN2CCCN3C2=Nc2ccccc2S3(=O)=O)cc1 | 6.69% (active)
CC(=O)c1cc(C(=O)c2ccc3c(c2)Sc2ccccc2N3)c2c(C)cc(C)cn12 | -26.1% (active)
CCC1=C(c2ccc(OC)cc2)C(C)(C)Oc2cc(O)c(CN3CCCC3)cc21 | 83.4%
COC(=O)[C@]12CC[C@@H](C)[C@H](C)[C@@H]1C1=CC[C@@H]3[C@@]4(C)C[C@@H](OC(=O)c5ccco5)[C@H](O)[C@@](C)(CO)[C@@H]4[C@H](O)C[C@@]3(C)[C@]1(C)CC2 | -93.8% (active)
C/C(=C\CCc1ccsc1)CC/C=C(\C)CCCN1CCC(CO)CC1 | 48.6%
O=C1CCCN1C1CCN(Cc2cc3ccccc3[nH]c2=O)c2ccccc21 (stereo not given) | 98.8%
COc1ccc(-c2cncn2-c2ccc(-c3nc4cc(OC)c(OC)c(OC)c4s3)cc2)cc1N | 44.2%
Cc1cccc(Cl)c1NC(=O)c1ccc2nc(NC(=O)NC3CC(C)(C)NC(C)(C)C3)sc2c1 | 99.7%
O=C(Nc1ncc([N+](=O)[O-])s1)c1cccc([N+](=O)[O-])c1 | 21.3%
COc1ccc(-c2cc(Cc3cccs3)c(=O)n(Cn3cncn3)n2)cc1 | 113%
Cc1cc(O)c2c(c1)C[C@H]1[C@@H]3CC[C@H]4CC(=O)CC[C@]4(C)[C@H]3CC(=O)[C@]21C | 98%
CCn1c2c(c3ccccc31)SC1c3cccn3CCN1C2=S (stereo not given) | 100%
CC(C)(C)c1ccc(S(=O)(=O)O)s1 | 115%
Cc1cc(CC(=O)O)n(C)c1C(=O)c1ccc(Cl)cc1 | 118%
Cc1nn(-c2ccccc2)c(Cl)c1C(CC(=O)c1ccc(Cl)cc1)CC(=O)c1ccc(Cl)cc1 | 91.7%
O=C1/C(=C/c2ccc([N+](=O)[O-])o2)Oc2ccc(Br)cc21 | -43.1% (active)
COc1ccc(C2=NN(C(=O)c3cc(OC)c(OC)c(OC)c3)C(c3ccc(C#N)cc3)C2)cc1OC (stereo not given) | -47.8% (active)

SMILES | growth
CC(=O)Oc1c(C)c(OC(C)=O)c2c(c1C(C)=O)OC1CC(=O)C(C(C)=O)=C(O)C21C (stereo not given) | 118%
COc1ccc(C2CC(c3ccc(OC)c(OC)c3)=NN2C(=O)c2cc(OC)c(OC)c(OC)c2)c(OC)c1 (stereo not given) | 52.9%
COc1cc(Oc2cc(-c3cccnc3)ccc2NC(=O)Nc2ccc(F)cc2F)cc(OC)c1OC | 102%
Cc1cc(NC(=O)Nc2cccc3ccccc23)no1 | 113%
N#Cc1ccc(NC(=O)Nc2ccc(Oc3ccc(NC(=O)Nc4ccc(C#N)cc4)cc3)cc2)cc1 | 11.1%
S=C(Nc1ccc(C2=NCCN2)cc1)Nc1ccc(C2=NCCN2)cc1 | 110%
COc1ccc(Cn2c(NCCCN(C)C)nc(=O)n(Cc3ccc(F)cc3)c2=O)cc1 | 87%
O=c1ccn(C2CCCO2)c(=O)[nH]1 (stereo not given) | 115%
ClC1=C(Cl)C(Cl)=C(Cl)C1=Cc1ccc(Cl)cc1 | -96.8% (active)
COc1ccc(Nc2nccc(N3CCN(c4c5ccc(Cl)cc5nc5ccc(OC)cc45)CC3)n2)cc1 | 67.5%
CN(CC(=O)N(Cc1ccc(C2CCCCC2)cc1)c1ccc(C(=O)O)cc1)S(=O)(=O)c1c(F)c(F)c(F)c(F)c1F | -83.1% (active)
N=C(N)/N=C(\CCc1nc2ccccc2[nH]1)c1nc2ccccc2[nH]1 | 109%
CCCCCCCCCCCCCCCCCC1=NC(C)(C)CN1CCO | -9.27% (active)
COc1ccc2c(c1)C(=O)c1c-2c(OCCN(C)C)nc2cc(OC)ccc12 | 32.5%
Fc1ccc([C@@H]2CCNC[C@H]2COc2ccc3c(c2)OCO3)cc1 | 81.3%
CCN(CC)CCNc1ccc(Cl)cc1Cl | 109%
Cn1cc(-c2csc(-c3c[nH]c4ncccc34)n2)c2cc(Br)cnc21 | 20.6%
C=C(C)[C@H]1CC/C(C)=C/CC[C@]2(C)O[C@H]2CC/C(COC(C)=O)=C\C1=O | 164%
CC(c1cc(Cl)ccc1O)c1cc(Cl)ccc1O | 28.2%
COc1cc(C2CC(=O)Nc3c2cc(Br)c2ccccc32)cc(Br)c1OC (stereo not given) | -13% (active)
